Experiment [1] is described as follows: pPAFAH inhibition and serine hydrolase selectivity, SAR follow-up, selectivity assay for pPAFAH inhibitor project, biochemical, gel-based, FP-Rh fluorescence, complex proteome, SAR compounds (AID 588774).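 On inhibition: 0% = DMSO-only band intensity and 100% = blank gel background.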 To be noted: gel-based competitive ABPP, MW 32 kDa, anti-targets inhibited, at 10 µM.
The test system of another experiment is MW 32 kDa. Described as above. To be noted: gel-based competitive ABPP, at 10 µM, stronger effect = higher value.

Each structure is given as a SMILES string. Active and inactive are the calls of the source.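 How the source made its calls: active means target enzyme inhibited at least 50% at a set dose, and selective over every off-target enzyme by a set factor; inactive means weaker inhibition or too little selectivity.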

Take `O=C(Oc1noc2cc(Cl)ccc12)N1CCOCC1`: the anti-target count in experiment [1] stood at 3. Moreover, the inhibition in the experiment on MW 32 kDa is 30% (inactive).
The compound `Cc1cc(N2CCN(C(=O)n3ncc(-c4ccc([N+](=O)[O-])cc4)n3)CC2)c2ccccc2n1` displayed an anti-target count in experiment [1] of 9. For the same compound, the inhibition in the experiment with MW 32 kDa was 85% (inactive).
On to `Cc1cc(N2CCN(C(=O)n3ncc(-c4ccccc4)n3)CC2)c2ccccc2n1`, for which the anti-target count in experiment [1] was found to be 9. In addition, the inhibition with MW 32 kDa was 72% (inactive).
Take `Cc1cc(N2CCN(C(=O)Oc3ccc(-c4ccccc4)cc3)CC2)c2ccccc2n1`: in experiment [1], the anti-target count turned out to be 0. For the same compound, the inhibition in the experiment on MW 32 kDa was 0% (inactive).
`Cc1cc(N2CCN(C(=O)n3ncc(-c4ccc(Cl)c(Cl)c4)n3)CC2)c2ccccc2n1` gave an anti-target count in experiment [1] of 8. The inhibition with MW 32 kDa was 50% (inactive).
The compound `Cc1cc(N2CCN(C(=O)Oc3ccc(C(F)(F)F)cc3)CC2)c2ccccc2n1` came in with an anti-target count in experiment [1] of 1. Moreover, the inhibition in the experiment with MW 32 kDa was 0% (inactive).
On to `Cc1cc(N2CCN(C(=O)Oc3ccc(-n4cccc4)cc3)CC2)c2ccccc2n1`, for which the anti-target count in experiment [1] came out at 0. Moreover, the inhibition in the experiment with MW 32 kDa is 0% (inactive).
As for `O=C(N1CCOCC1)n1oc2cc(Cl)ccc2c1=O`, in experiment [1], the anti-target count worked out at 6. The inhibition in the experiment on MW 32 kDa was 39% (inactive).
As for `Cc1cc(N2CCN(C(=O)Oc3ccc([N+](=O)[O-])cc3)CC2)c2ccccc2n1`, in experiment [1], the anti-target count came to 2. In the experiment on MW 32 kDa, the inhibition is 0% (inactive).
In experiment [1], `Cc1cc(N2CCN(C(=O)Oc3ccc(-c4ccc(Br)cc4)cc3)CC2)c2ccccc2n1` gave an anti-target count of 0. For the same compound, the inhibition in the experiment on MW 32 kDa was 0% (inactive).
Compound `Cc1cc(N2CCN(C(=O)Oc3noc4cc(Cl)ccc34)CC2)c2ccccc2n1` had an anti-target count in experiment [1] of 4. In the experiment with MW 32 kDa, the inhibition was 0% (inactive).
The compound `Cc1cc(N2CCN(C(=O)Oc3ccc(C4CCCC4)cc3)CC2)c2ccccc2n1` registered an anti-target count in experiment [1] of 0. Also, the inhibition in the experiment on MW 32 kDa is 0% (inactive).
Taken in the same sequence, the figures for `Cc1cc(N2CCN(C(=O)n3ncc(-c4ccc(OC(F)(F)F)cc4)n3)CC2)c2ccccc2n1` were 9 and 87% (inactive).
`O=C(Oc1noc2cc(Cl)ccc12)N1CCCCC1`: the anti-target count in experiment [1] was 2. Moreover, the inhibition in the experiment on MW 32 kDa is 0% (inactive).
In experiment [1], `Cc1cc(N2CCN(C(=O)Oc3ccc(C4CCCCC4)cc3)CC2)c2ccccc2n1` showed an anti-target count of 0. Also, the inhibition with MW 32 kDa was 0% (inactive).
For `COc1ccc(-c2cnn(C(=O)N3CCN(c4cc(C)nc5ccccc45)CC3)n2)cc1`, the anti-target count in experiment [1] was found to be 8. For the same compound, in the experiment with MW 32 kDa, the inhibition was 67% (inactive).
`Cc1cc(N2CCN(C(=O)n3oc4cc(Cl)ccc4c3=O)CC2)c2ccccc2n1` yielded an anti-target count in experiment [1] of 3. Besides, the inhibition in the experiment on MW 32 kDa is 0% (inactive).

These data come from PubChem BioAssay AID588774 (The Scripps Research Institute Molecular Screening Center, 2011).
